In the library only some 6.9% were active in any assay of this set; here they are far more common.
NS3h inh CB – hepatitis C NS3 helicase inhibition, primary screen; 16,000 compounds, 1.6% hits; NS3h Cy5-dT15 DNA binding, fluorescence polarization; inhibition, % at 100 µM; AID 687043;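 active = inhibition above the average over every tested compound plus 3 SD, cut at about 40% in these data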
Cy5 interf NS3h – Cy5 fluorescence interference, HCV helicase counter-screen; fluorescence interference ratio at 100 µM; 16,000 compounds, 6% hits; AID 720488; Cy5-dT15 DNA with NS3h; actives lie on both sides; signal over control mean, under 1 quenches;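 active = compound fluorescence over control fluorescence at most 0.8, a quencher, or at least a set upper limit, an enhancer; inactive = ratio between 0.8 and the set upper limit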
NS3h confirm – hepatitis C NS3 helicase inhibition, confirmation; shares compounds with NS3h inh CB; NS3h binding to Cy5-dT15 DNA, fluorescence polarization; inhibition, % at 100 µM; 240 compounds, 20% hits; AID 720485;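 active = percent inhibition of 50% or more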
SSB FP counter – counter-screen for HCV NS3 helicase inhibitors: E. coli SSB binding; shares compounds with NS3h inh CB; E. coli SSB binding Cy5-dT15, fluorescence polarization; inhibition, % at 100 µM; 240 compounds, 40% hits;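 active = inhibition of at least 50%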;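 also: displacers lower Cy5 polarization so higher inhibition means more SSB displaced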
Target sequence (P0AGE0 whole entry, looked up): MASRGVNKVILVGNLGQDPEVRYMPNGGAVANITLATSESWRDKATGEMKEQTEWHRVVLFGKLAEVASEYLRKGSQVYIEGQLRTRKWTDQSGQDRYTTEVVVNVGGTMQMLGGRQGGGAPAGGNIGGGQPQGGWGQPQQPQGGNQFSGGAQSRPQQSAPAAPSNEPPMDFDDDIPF
Cy5 SSB fluor CB – counter-screen for HCV NS3 helicase inhibitors: fluorescence interference; shares compounds with NS3h inh CB; 240 compounds, 8% hits; fluorescence interference ratio at 100 µM; Cy5-dT15/E. coli SSB fluorescence interference; actives lie on both sides;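 active = fluorescence interference ratio at or above 1.2, signal boosting, or at or below 0.8, signal quenching; inactive = ratio between 0.8 and 1.2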;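 also: ratio of compound well signal to mean negative control signal so 1 means no effect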
Cy5 interf conf – confirmation counter-screen for HCV NS3 helicase inhibitors: fluorescence interference. shares compounds with NS3h inh CB. Cy5-dT15 DNA/NS3h fluorescence interference counterscreen. fluorescence interference ratio at 100 µM, hits read low. 240 compounds, 44% hits. AID 720489;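 active = fluorescence interference ratio at or below 0.8 quencher or at or above a set limitenhancer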;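 also: ratio of compound fluorescence to mean of negative controls so 1 means no interference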
* marks the source's active call; other numbers are inactive results; nt = not tested or not shown.

SMILES	NS3h inh CB	Cy5 interf NS3h	NS3h confirm	SSB FP counter	Cy5 SSB fluor CB	Cy5 interf conf
O=C(O)/C=C/c1cccc(NS(=O)(=O)c2ccccc2)c1	1	1.1	nt	nt	nt	nt
O=C1NC(=O)N(c2ccc(Cl)cc2)C(=O)/C1=C/c1ccc(-c2ccc(Cl)c(C(=O)O)c2)o1	67*	1.1	63*	77*	0.94	0.85
COc1ccc(/C=C2/SC(=O)N(CNc3cc(C)ccc3C)C2=O)cc1OC	5	1	nt	nt	nt	nt
COc1cc(/C=C/c2[nH]c(=O)[nH]c(=O)c2[N+](=O)[O-])ccc1O	0	0.98	nt	nt	nt	nt
O=C(CCCN1C(=O)/C(=C\c2cccc(Br)c2)SC1=S)Nc1ccc(C(=O)O)cc1	30	0.99	25	4	0.97	0.97
COc1ccc(N=C2CC(C)(C)CC(=O)C2=C(O)/C=C/c2ccccc2)cc1	2	1	nt	nt	nt	nt
COc1ccc2occ(C(=O)c3ccc(N)cc3)c2c1	40	1.1	7	19	0.87	0.85
C=CCOc1c(I)cc(/C=C2/C(=O)NC(=O)N(c3ccc(OC)cc3)C2=O)cc1OC	8	1	nt	nt	nt	nt
COC(=O)c1ccc(N2C(=O)c3ccccc3C2=O)cc1	-6	1	nt	nt	nt	nt
CC(C)(C)C1(O)CC(C(=O)O)(C(C)(C)C)OC1=O (stereo not given)	-22	1.1	nt	nt	nt	nt
Fc1cccc(Cl)c1Cc1noc(-c2ccccc2Br)n1	3	0.95	nt	nt	nt	nt
O=C(/C=C/c1ccco1)NCc1ccc2c(c1)OCO2	3	0.94	nt	nt	nt	nt
COc1ccc(C(=O)CSc2ncn[nH]2)cc1[N+](=O)[O-]	10	1	nt	nt	nt	nt
COc1cccc(C2NC(=O)NC(C)=C2C(=O)Nc2cccc(Cl)c2)c1OC (stereo not given)	2	0.95	nt	nt	nt	nt
COc1ccc(OC)c(N2C(=O)NC(=O)C(=Cc3cccs3)C2=O)c1	95*	1	38	7	0.98	0.81
COc1ccc(-c2cn3cccc(C)c3n2)cc1Br	17	0.81	nt	nt	nt	nt
CCN(C(=O)c1cc(OC)c(OC)cc1[N+](=O)[O-])c1ccccc1	2	0.94	nt	nt	nt	nt
COC(=O)CN(c1ccccc1)S(=O)(=O)c1ccccc1[N+](=O)[O-]	9	0.92	nt	nt	nt	nt
O=C1NC(=S)NC(=O)C1=Cc1ccc(OCc2ccccc2Cl)cc1	48*	0.89	1	61*	0.92	0.75*
COc1cc([N+](=O)[O-])cc2c1N=C(c1ccc(Br)cc1)NO2	2	0.97	nt	nt	nt	nt
O=C(CC1S/C(=N/N=C\c2cccc(O)c2)NC1=O)Nc1ccccc1C(F)(F)F (stereo not given)	-11	1.2	nt	nt	nt	nt
N=C1S/C(=C\c2ccc(-c3cccc(C(=O)O)c3)o2)C(=O)N1c1ccc2c(c1)OCO2	71*	0.81	20	107*	0.82	0.92
NS(=O)(=O)c1cccc(NC(=O)c2sc3ccccc3c2Cl)c1	25	1	nt	nt	nt	nt
N#Cc1c(N)c(C#N)c(-c2ccco2)c2c1CCCC2	32	0.96	17	21	0.98	0.92
O=[N+]([O-])c1ccc(S(=O)(=O)N/N=C\c2ccc3c(c2)OCO3)cc1	11	1	nt	nt	nt	nt
SMILES	NS3h inh CB	Cy5 interf NS3h	NS3h confirm	SSB FP counter	Cy5 SSB fluor CB	Cy5 interf conf
O=C(c1nn2c(c1Br)NC(c1ccccc1)CC2C(F)(F)F)N1CCOCC1 (stereo not given)	4	1	nt	nt	nt	nt
COc1cc(/C=C2/SC(=S)NC2=O)cc(Cl)c1OCc1ccc(Cl)cc1Cl	48*	1	12	55*	0.94	0.85
CC1=NN(c2ccc(C(=O)O)cc2)C(=O)/C1=C\c1ccc(-c2cccc(C(=O)O)c2)o1	31	1	nt	nt	nt	nt
COc1cc(/C=C2\C(=O)NC(=O)N(c3ccc(Cl)cc3)C2=O)cc(I)c1OC	10	1.1	nt	nt	nt	nt
O=C(NC(NC(=S)Nc1cccc2ccccc12)C(Cl)(Cl)Cl)c1ccccc1 (stereo not given)	8	0.9	nt	nt	nt	nt
Cc1ccc2nc(Nc3nc(C)cc(-c4ccccc4)n3)nc(C)c2c1	23	1.1	nt	nt	nt	nt
O=C(O)CCn1c(O)c(C2=c3cc([N+](=O)[O-])ccc3=NC2=O)sc1=S	28	0.94	9	28	0.93	0.77*
CC1=[N+]([O-])C(C)(C)C(c2cccs2)=[N+]1[O-]	1	1	nt	nt	nt	nt
COc1ccc2occ(C(=O)c3ccccc3Cl)c(=O)c2c1	57*	1	26	8	0.99	0.88
O=C1C=CC(=O)N1c1ccccc1N1C(=O)C=CC1=O	81*	1	63*	11	0.98	0.95
CCCCOC(=O)c1ccc(NC(=O)c2cncc(Br)c2)cc1	-1	1	nt	nt	nt	nt
Cc1ccc(S(=O)(=O)n2cc(C=C3C(=O)NC(=S)NC3=O)c3ccccc32)cc1	61*	0.82	20	82*	0.86	0.85
CC(=O)Oc1ccc2c(C)c(C)c(=O)oc2c1C	0	1.1	nt	nt	nt	nt
CCOC(=O)C1=C(C)N=c2s/c(=C/c3ccccn3)c(=O)n2C1c1ccccc1Cl (stereo not given)	28	0.95	nt	nt	nt	nt
O=C1C(=O)N(c2cccc(Cl)c2)C(c2ccc(F)cc2)C1=C(O)c1ccccc1 (stereo not given)	11	1	nt	nt	nt	nt
CC(=O)N(C)C1=C(Cl)C(=O)c2ccccc2C1=O	90*	0.85	85*	0	0.97	0.97
O=C(/C=C/c1ccccc1)NC(=S)Nc1cccc2ccccc12	28	0.93	nt	nt	nt	nt
O=C1NN(c2ccccc2)C(=O)/C1=C/c1ccc([N+](=O)[O-])o1	82*	0.77*	52*	117*	0.86	0.9
O=C(Nc1ccccc1C(=O)Nc1ccccn1)c1ccc([N+](=O)[O-])cc1	-45	0.75*	nt	nt	nt	nt
N/C(=N\OC(=O)c1cccc([N+](=O)[O-])c1)c1ccc(Br)cc1	14	1.1	nt	nt	nt	nt
COC(C)(C)CNS(=O)(=O)c1ccc(C)cc1	9	0.74*	nt	nt	nt	nt
COc1cccc(OCCOc2c(Cl)cc(/C=C3/SC(=S)NC3=O)cc2OC)c1	70*	0.97	45	47	0.97	0.79*
CCCCCCN1C(=O)C(O)=C(C(C)=O)C1c1ccc(F)cc1 (stereo not given)	-3	0.96	nt	nt	nt	nt
O=C1NN(c2ccc(Cl)cc2)C(=O)/C1=C\c1ccc(-c2cccc(C(=O)O)c2)o1	55*	0.93	32	61*	0.85	0.73*
Cc1cc(Cl)ccc1OCC(=O)Nc1ccc(Br)c(NC(=O)c2ccccc2)c1	1	1.1	nt	nt	nt	nt
Cc1ccc(N2C(=O)/C(=C\c3ccc(-c4ccc(Cl)c(C(=O)O)c4)o3)C(=O)NC2=S)cc1	83*	0.86	48	94*	0.88	0.73*
O=C1NC(=S)S/C1=C/c1ccc(-c2ccccc2)o1	18	1.1	nt	nt	nt	nt
COc1ccccc1NC(=O)/C=C/c1ccc(C)o1	30	1	nt	nt	nt	nt
O=C1OC(c2ccccc2Br)=N/C1=C\c1cc2c(cc1Cl)OCO2	6	1.2	nt	nt	nt	nt
O=C(CSc1nnnn1-c1ccccc1)Nc1ccccc1[N+](=O)[O-]	1	0.91	nt	nt	nt	nt
